Test results reported in PubChem BioAssay (EPA / NIEHS).
Several values for one entry are separate records, joined by “and”; a condition that tells them apart may be missing. Equal values may be shown once. Inconclusive results are not listed. The source holds several records for some structures; these can differ, active in one and inactive in another. Activity calls are given as the source filed them. Rule for the calls, unless noted: active = hit-call score of the fitted dose curve at least 0.9, where 1 is the maximum; inconclusive = response in the unintended direction; inactive = score below 0.9.

What was measured:
[1] = ATG_VDRE_CIS: Attagene CIS-FACTORIAL HepG2 Assay for human Vitamin D Receptor Element (VDRE) (AID 2282968; active = hit-call score of the fitted dose curve at least 0.9, where 1 is the maximum; inactive = score below 0.9); settings: HepG2 VDRE cis-reporter transcription, actives raise or lower the signal
Outline: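 Compounds were applied for 24 h to HepG2 cells transfected with promoter-regulated reporter units. Total RNA was reverse-transcribed, and reporter amplicons were fluorescently labelled and sized by capillary electrophoresis.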

[2] = target: Estrogen receptor (Homo sapiens) (UniProt P03372); experiment: ATG_ERa_TRANS: Attagene TRANS-FACTORIAL HepG2 Assay for human Estrogen Receptor alpha (ERa) (AID 2282970); settings: HepG2 Attagene TRANS ERa GAL4 reporter, mRNA
Sequence of Estrogen receptor (Homo sapiens) (P03372 whole entry, looked up, the tested form may be a part): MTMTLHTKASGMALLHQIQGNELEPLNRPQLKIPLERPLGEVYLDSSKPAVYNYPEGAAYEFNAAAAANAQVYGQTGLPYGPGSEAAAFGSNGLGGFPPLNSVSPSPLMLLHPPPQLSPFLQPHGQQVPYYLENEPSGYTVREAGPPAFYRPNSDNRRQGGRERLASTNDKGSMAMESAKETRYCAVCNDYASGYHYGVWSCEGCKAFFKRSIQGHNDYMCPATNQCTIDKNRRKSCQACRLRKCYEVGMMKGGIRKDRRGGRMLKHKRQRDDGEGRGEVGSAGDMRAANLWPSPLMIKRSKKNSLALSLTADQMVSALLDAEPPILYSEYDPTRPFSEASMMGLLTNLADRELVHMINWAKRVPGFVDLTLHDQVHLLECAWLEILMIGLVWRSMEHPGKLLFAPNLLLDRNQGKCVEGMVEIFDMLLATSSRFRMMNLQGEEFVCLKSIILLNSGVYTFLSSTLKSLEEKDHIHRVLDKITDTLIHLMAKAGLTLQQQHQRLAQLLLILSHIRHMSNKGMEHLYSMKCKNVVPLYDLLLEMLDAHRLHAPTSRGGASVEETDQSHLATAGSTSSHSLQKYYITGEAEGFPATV
Outline: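 Transfected HepG2 cells carrying GAL4-UAS-driven reporter units were dosed for 24 hours. Total RNA was reverse-transcribed, reporter sequences PCR-amplified, FAM-labelled, HpaI-digested and resolved by capillary electrophoresis. Increases over DMSO control defined activity.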

[3] = target: X-box-binding protein 1 (Homo sapiens) (UniProt P17861); experiment: ATG_Xbp1_CIS: Attagene CIS-FACTORIAL HepG2 Assay for human X-box Binding Protein 1 (XBP1) (AID 2282972; active = hit-call score of the fitted dose curve at least 0.9, where 1 is the maximum; inactive = score below 0.9); settings: HepG2 XBP1 cis-element reporter, Attagene multiplex; actives raise or lower the signal
Sequence of X-box-binding protein 1 (Homo sapiens) (P17861 whole entry, looked up): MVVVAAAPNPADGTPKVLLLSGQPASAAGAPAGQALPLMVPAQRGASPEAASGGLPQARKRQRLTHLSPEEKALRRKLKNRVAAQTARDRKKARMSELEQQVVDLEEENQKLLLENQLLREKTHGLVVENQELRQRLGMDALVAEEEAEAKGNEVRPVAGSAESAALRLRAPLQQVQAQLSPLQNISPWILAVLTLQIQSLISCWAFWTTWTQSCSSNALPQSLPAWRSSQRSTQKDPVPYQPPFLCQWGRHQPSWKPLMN
Outline: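 Human hepatoma HepG2, cis-element reporter system, 24 h treatment; mRNA quantified by RT-PCR/CE fluorescence; fit relative to DMSO.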

[4] = ATG_GAL4_TRANS: Attagene TRANS-FACTORIAL HepG2 Assay for GAL4 (Internal Marker) (AID 2282976); settings: HepG2 Attagene TRANS GAL4 internal marker reporter
Outline: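 Fluorescence from capillary electrophoresis of labelled RT-PCR products quantifies reporter mRNA induction after 24 h dosing of HepG2 cells carrying transfected GAL4-UAS reporter transcription units. Vehicle DMSO serves as baseline.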

[5] = target: Glucocorticoid receptor (Homo sapiens) (UniProt P04150); experiment: ATG_GR_TRANS: Attagene TRANS-FACTORIAL HepG2 Assay for human Glucocorticoid Receptor (GR) (AID 2282978); settings: HepG2 Attagene TRANS GR reporter, mRNA transcription;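 note: activators score as hits since higher reporter transcript over DMSO is fitted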
Sequence of Glucocorticoid receptor (Homo sapiens) (P04150 whole entry, looked up): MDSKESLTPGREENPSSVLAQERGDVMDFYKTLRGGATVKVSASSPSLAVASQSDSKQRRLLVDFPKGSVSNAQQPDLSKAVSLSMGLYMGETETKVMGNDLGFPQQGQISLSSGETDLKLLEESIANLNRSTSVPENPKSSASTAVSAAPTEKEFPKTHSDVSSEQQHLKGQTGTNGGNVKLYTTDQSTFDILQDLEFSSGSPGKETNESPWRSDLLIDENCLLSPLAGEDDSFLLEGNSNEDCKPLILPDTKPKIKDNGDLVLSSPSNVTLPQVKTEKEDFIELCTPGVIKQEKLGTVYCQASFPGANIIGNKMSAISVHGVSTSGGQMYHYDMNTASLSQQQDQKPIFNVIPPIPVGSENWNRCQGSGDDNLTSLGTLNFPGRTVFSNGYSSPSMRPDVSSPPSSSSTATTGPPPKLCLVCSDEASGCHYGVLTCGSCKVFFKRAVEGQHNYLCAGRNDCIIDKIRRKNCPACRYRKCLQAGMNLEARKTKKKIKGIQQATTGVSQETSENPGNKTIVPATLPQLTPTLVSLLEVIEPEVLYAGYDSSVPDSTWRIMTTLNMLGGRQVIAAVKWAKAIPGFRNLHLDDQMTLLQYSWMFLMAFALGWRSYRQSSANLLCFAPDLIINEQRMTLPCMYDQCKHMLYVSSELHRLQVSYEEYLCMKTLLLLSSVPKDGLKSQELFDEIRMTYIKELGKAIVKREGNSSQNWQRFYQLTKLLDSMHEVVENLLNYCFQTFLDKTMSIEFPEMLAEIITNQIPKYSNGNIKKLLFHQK
Outline: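 After 24 h incubation with test chemical, transfected HepG2 cells were lysed for RNA; reporter cDNA was amplified, FAM-labelled, HpaI-digested and sized on a capillary analyser. Signal gain relative to DMSO was scored.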

[6] = ATG_M_06_TRANS: Attagene TRANS-FACTORIAL HepG2 Assay for M06 Transcription Factor (Internal Marker) (AID 2282983); settings: HepG2 Attagene TRANS M06 internal marker reporter
Outline: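 Human liver HepG2 cells bearing transiently transfected chimeric NR-GAL4 reporter units were treated with chemicals for 24 h. Total RNA was reverse-transcribed, reporter sequences amplified and labelled, then quantified by capillary electrophoresis. Activity was fitted upward relative to DMSO.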

[7] = target: Transcriptional activator Myb (Homo sapiens) (UniProt P10242); experiment: ATG_Myb_CIS: Attagene CIS-FACTORIAL HepG2 Assay for human Myeloblastosis (Myb) Proto-Oncogene Transcription Factor (AID 2282986; active = hit-call score of the fitted dose curve at least 0.9, where 1 is the maximum; inactive = score below 0.9); settings: HepG2 Attagene CIS-FACTORIAL Myb reporter transcription; actives raise or lower the signal
Sequence of Transcriptional activator Myb (Homo sapiens) (P10242 whole entry, looked up): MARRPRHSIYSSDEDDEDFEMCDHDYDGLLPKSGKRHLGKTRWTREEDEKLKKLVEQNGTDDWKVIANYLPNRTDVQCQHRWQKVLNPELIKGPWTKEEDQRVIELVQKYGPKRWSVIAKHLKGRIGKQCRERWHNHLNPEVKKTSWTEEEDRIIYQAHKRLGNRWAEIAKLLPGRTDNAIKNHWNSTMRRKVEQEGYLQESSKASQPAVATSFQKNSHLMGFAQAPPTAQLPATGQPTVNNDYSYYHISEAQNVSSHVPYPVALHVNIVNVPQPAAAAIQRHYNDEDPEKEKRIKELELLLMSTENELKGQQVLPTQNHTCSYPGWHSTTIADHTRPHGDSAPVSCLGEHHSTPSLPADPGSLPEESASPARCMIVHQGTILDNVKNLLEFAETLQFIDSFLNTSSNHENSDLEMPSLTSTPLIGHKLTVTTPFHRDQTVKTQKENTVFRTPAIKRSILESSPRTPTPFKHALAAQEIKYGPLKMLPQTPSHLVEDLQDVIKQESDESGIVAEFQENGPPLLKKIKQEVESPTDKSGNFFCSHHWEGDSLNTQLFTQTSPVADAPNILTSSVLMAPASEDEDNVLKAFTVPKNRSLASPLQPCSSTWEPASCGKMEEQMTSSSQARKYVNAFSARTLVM
Outline: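 After 24 h of compound dosing, total RNA from transfected HepG2 cells is reverse-transcribed and the reporter sequences amplified, labeled and separated by capillary electrophoresis. Values come from bidirectional fitting against DMSO.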

[8] = target: Nuclear respiratory factor 1 (Homo sapiens) (UniProt Q16656); experiment: ATG_NRF1_CIS: Attagene CIS-FACTORIAL HepG2 Assay for human Nuclear Respiratory Factor 1 (NRF1) Orphan Gene (AID 2282987; active = hit-call score of the fitted dose curve at least 0.9, where 1 is the maximum; inactive = score below 0.9); settings: HepG2 NRF1 cis-element reporter, Attagene multiplex; actives raise or lower the signal
Sequence of Nuclear respiratory factor 1 (Homo sapiens) (Q16656 whole entry, looked up): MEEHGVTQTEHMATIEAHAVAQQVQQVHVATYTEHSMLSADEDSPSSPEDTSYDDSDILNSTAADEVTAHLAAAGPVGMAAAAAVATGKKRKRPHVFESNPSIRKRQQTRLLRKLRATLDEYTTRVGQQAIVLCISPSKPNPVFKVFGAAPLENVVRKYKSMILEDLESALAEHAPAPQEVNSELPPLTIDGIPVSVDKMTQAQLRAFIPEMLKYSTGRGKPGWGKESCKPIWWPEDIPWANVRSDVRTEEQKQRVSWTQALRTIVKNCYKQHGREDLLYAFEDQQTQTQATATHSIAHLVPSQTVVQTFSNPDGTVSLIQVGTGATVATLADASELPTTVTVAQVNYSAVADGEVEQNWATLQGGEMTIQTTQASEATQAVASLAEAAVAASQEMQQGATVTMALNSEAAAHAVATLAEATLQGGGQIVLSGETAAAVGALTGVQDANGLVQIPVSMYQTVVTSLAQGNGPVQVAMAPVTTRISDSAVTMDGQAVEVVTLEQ
Outline: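 Measured: fluorescent reporter-specific RT-PCR products from transfected HepG2 cells, separated by capillary electrophoresis. Exposure lasted 24 h. Analysis used bidirectional curve fitting with DMSO as negative control.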

[9] = ATG_NFI_CIS: Attagene CIS-FACTORIAL HepG2 Assay for human Nuclear Factor I (NFI) (AID 2282989; active = hit-call score of the fitted dose curve at least 0.9, where 1 is the maximum; inactive = score below 0.9); settings: HepG2 cis-regulatory reporter, NFI response element transcription; actives raise or lower the signal
Outline: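 HepG2 cells transiently transfected with cis-element-driven multiplexed reporter transcription units, dosed for 24 h. Reporter mRNA quantified by RT-PCR, fluorescent labelling, HpaI digestion and capillary electrophoresis; bidirectional fit versus DMSO baseline.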

[10] = target: Steroid hormone receptor ERR1 (Homo sapiens) (UniProt P11474); experiment: ATG_ERRa_TRANS: Attagene TRANS-FACTORIAL HepG2 Assay for human Estrogen-Related Receptor alpha (ERRa) (AID 2282971); settings: HepG2 Attagene TRANS reporter, ERRa transactivation
Outline: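 HepG2 cells were transiently transfected with multiple GAL4-UAS reporter units, then dosed with compound for 24 h. Total RNA was reverse-transcribed, reporter cDNA PCR-amplified and fluorescently labelled, and fragments resolved by capillary electrophoresis; induction was compared with DMSO.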

[11] = target: Estrogen-related receptor gamma (Homo sapiens) (UniProt P62508); experiment: ATG_ERRg_TRANS: Attagene TRANS-FACTORIAL HepG2 Assay for human Estrogen-Related Receptor gamma (ERRg) (AID 2282977); settings: HepG2 Attagene TRANS reporter, ERRg transactivation;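 note: hits increase reporter signal over DMSO so potencies reflect activators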
Sequence of Estrogen-related receptor gamma (Homo sapiens) (P62508 whole entry, looked up, the tested form may be a part): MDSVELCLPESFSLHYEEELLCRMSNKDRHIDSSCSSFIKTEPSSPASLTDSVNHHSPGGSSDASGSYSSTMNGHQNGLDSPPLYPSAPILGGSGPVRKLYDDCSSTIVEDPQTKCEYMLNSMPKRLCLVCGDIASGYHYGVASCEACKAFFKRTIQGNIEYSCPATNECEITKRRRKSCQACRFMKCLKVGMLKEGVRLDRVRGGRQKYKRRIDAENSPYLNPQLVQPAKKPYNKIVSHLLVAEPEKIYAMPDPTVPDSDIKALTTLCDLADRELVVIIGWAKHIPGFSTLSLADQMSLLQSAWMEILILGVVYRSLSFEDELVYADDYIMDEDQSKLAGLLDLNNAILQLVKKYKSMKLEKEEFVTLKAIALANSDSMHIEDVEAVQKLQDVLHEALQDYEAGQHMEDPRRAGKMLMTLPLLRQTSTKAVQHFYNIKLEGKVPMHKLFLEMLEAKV
Outline: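 Exogenous NR-Gal4 chimera activity measured as reporter transcript induction after 24 h in transiently transfected HepG2 cells. RNA reverse-transcribed, PCR-amplified, 6-FAM-labelled and resolved by capillary electrophoresis; increase over DMSO baseline.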

[12] = target: Bile acid receptor (Homo sapiens) (UniProt Q96RI1); experiment: ATG_FXR_TRANS: Attagene TRANS-FACTORIAL HepG2 Assay for Farnesoid X Receptor (FXR) (AID 2282979); settings: HepG2 Attagene TRANS FXR-GAL4 reporter transcription;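 note: hits raise reporter mRNA above DMSO so AC50 marks FXR activation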
Outline: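 Chimeric FXR-GAL4 activity in transiently transfected human HepG2 liver cells is scored as induction of reporter mRNA after 24 h of dosing. Detection uses RT-PCR with fluorescent labelling and capillary electrophoresis, with DMSO serving as baseline.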

[13] = target: Oxysterols receptor LXR-beta (Homo sapiens) (UniProt P55055); experiment: ATG_LXRb_TRANS: Attagene TRANS-FACTORIAL HepG2 Assay for human Liver X Receptor beta (LXRb) (AID 2282981); settings: HepG2 Attagene TRANS GAL4-LXRb reporter, mRNA
Sequence of Oxysterols receptor LXR-beta (Homo sapiens) (P55055 whole entry, looked up, the tested form may be a part): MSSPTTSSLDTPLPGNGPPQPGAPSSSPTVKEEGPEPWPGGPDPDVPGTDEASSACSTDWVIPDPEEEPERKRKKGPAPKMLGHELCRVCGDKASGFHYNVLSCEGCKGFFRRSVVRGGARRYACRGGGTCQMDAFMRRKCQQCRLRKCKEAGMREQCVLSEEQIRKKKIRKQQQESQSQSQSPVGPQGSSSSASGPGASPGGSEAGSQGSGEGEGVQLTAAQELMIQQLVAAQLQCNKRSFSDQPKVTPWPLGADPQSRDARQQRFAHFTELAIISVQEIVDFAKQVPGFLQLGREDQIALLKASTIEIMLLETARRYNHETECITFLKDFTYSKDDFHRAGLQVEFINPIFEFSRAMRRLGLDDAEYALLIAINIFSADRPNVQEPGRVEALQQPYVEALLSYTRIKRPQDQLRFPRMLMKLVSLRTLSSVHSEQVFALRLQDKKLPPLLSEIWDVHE
Outline: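 Multiplexed reporter assay, HepG2, 24 h dosing. Fluorescence of labelled RT-PCR products after capillary electrophoresis gives transcript level; positive fitting direction relative to DMSO.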

[14] = ATG_M_32_TRANS: Attagene TRANS-FACTORIAL HepG2 Assay for M32 Transcription Factor (Internal Marker) (AID 2282984); settings: HepG2 Attagene TRANS M32 internal marker reporter;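 note: transcript level of a background control reporter unit measured by RT-PCR and capillary electrophoresis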
Outline: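 Internal-marker readout from a multiplexed transcription reporter panel. HepG2 cells were transfected with GAL4-UAS reporter units, treated 24 hours, and reporter transcript levels determined by fluorescence after RT-PCR and capillary separation.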

[15] = ATG_M_19_TRANS: Attagene TRANS-FACTORIAL HepG2 Assay for M19 Transcription Factor (Internal Marker) (AID 2282974); settings: HepG2 Attagene TRANS-FACTORIAL M19 internal marker reporter
Outline: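 Transfected HepG2 (GAL4-UAS MRTUs), 24 h compound, TriZol RNA, DNase-treated RT, reporter PCR, FAM label, HpaI digest, CE fluorescence; gain vs DMSO.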

[16] = target: Nuclear receptor subfamily 4 group A member 2 (Homo sapiens) (UniProt P43354); experiment: ATG_NURR1_TRANS: Attagene TRANS-FACTORIAL HepG2 Assay for human Nuclear Receptor Related Protein 1 (NURR1) (AID 2282985); settings: HepG2 Attagene TRANS reporter, mRNA readout
Outline: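 Endpoint: reporter mRNA increase relative to DMSO. HepG2 cells transfected with reporter units, treated 24 h; RNA processed by RT-PCR, labelling, HpaI digestion and capillary electrophoresis.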

[17] = target: Hepatocyte nuclear factor 4-alpha (Homo sapiens) (UniProt P41235); experiment: ATG_HNF4a_TRANS: Attagene TRANS-FACTORIAL HepG2 Assay for human Hepatocyte Nuclear Factor 4 alpha (HNF4a) (AID 2282982); settings: HepG2 HNF4a transactivation reporter, mRNA readout
Sequence of Hepatocyte nuclear factor 4-alpha (Homo sapiens) (P41235 whole entry, looked up, the tested form may be a part): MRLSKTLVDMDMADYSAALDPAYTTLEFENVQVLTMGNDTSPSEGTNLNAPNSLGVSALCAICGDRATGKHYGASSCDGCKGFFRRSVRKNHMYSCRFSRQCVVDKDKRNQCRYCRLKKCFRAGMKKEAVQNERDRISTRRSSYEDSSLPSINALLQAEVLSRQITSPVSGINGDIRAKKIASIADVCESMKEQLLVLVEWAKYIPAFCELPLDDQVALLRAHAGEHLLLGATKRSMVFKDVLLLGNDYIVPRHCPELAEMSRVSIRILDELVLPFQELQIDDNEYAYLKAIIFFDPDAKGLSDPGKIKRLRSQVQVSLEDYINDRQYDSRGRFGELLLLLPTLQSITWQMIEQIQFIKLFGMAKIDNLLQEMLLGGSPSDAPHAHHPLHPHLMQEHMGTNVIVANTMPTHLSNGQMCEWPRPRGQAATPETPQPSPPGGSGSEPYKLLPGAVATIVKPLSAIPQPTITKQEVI
Outline: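 Endpoint reflects transcriptional activation of a GAL4-UAS reporter by an HNF4a-GAL4 chimera in transfected HepG2 cells, 24 h post-dosing. Fluorescence from RT-PCR products separated by capillary electrophoresis; DMSO baseline.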

[18] = target: Oxysterols receptor LXR-alpha (Homo sapiens) (UniProt Q13133); experiment: ATG_LXRa_TRANS: Attagene TRANS-FACTORIAL HepG2 Assay for human Liver X Receptor alpha (LXRa) (AID 2282980); settings: HepG2 Attagene TRANS reporter, LXRa transactivation
Sequence of Oxysterols receptor LXR-alpha (Homo sapiens) (Q13133 whole entry, looked up): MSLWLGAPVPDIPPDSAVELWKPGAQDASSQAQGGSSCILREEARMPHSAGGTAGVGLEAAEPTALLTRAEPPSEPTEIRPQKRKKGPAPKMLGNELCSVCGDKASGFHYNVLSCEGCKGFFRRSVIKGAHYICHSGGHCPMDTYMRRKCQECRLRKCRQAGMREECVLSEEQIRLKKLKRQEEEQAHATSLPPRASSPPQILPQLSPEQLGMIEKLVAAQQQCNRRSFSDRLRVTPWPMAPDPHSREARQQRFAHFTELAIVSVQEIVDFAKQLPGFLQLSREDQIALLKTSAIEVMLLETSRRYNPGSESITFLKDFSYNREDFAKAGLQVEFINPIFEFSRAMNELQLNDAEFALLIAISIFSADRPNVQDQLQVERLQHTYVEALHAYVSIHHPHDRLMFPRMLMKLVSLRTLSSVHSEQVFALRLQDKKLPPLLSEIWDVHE
Outline: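 Transient HepG2 transfectants, 24 h dosing, RT-PCR/CE mRNA reporter quantitation; gain-of-signal vs DMSO.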

[19] = target: Nuclear receptor subfamily 1 group I member 3 (Homo sapiens) (UniProt Q14994); experiment: ATG_CAR_TRANS: Attagene TRANS-FACTORIAL HepG2 Assay for human Constitutive Androstane Receptor (CAR) (AID 2282969); settings: HepG2 Attagene TRANS-FACTORIAL CAR reporter;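 note: activators raise reporter mRNA above DMSO so AC50 marks induction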
Sequence of Nuclear receptor subfamily 1 group I member 3 (Homo sapiens) (Q14994 whole entry, looked up, the tested form may be a part): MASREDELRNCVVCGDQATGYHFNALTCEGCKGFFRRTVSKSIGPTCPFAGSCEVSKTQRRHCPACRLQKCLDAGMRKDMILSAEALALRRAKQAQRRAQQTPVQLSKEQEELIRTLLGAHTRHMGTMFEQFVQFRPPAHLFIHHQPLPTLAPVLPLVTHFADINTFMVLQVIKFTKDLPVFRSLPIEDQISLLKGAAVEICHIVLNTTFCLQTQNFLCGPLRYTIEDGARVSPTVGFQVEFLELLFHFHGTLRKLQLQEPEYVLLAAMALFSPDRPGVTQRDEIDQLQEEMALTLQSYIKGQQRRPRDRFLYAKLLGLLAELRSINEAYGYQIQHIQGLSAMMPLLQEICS
Outline: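 Transiently transfected HepG2, multiplex TRANS reporters (CAR-Gal4 chimera driving GAL4-UAS reporter). 24 h dosing. Readout: reporter transcript by RT-PCR + capillary electrophoresis, fluorescence intensity; positive direction vs DMSO.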

Measured: AC50

N=C(N)c1ccc(OCCCCCOc2ccc(C(=N)N)cc2)cc1
active: [1] 87.5 µM | [2] 23.5 µM | [3] 48.1 µM
inactive: [4] | [5] | [6] | [7] | [8] | [9]

O=CC(F)(F)C(F)(F)C(F)(F)C(F)F
not listed: [2] | [15] | [16] | [17] | [18] | [19]
inactive: all other assays above

COC(=O)C(F)(F)C(F)(F)C(F)(F)F
not listed: [6] | [10] | [11] | [12] | [17] | [18] | [19]
inactive: all other assays above

Cn1sccc1=O
inactive: [1] | [10] | [15] | [5] | [14] | [7]
active: [3] 160 µM | [9] 163 µM

NNC(=O)CCCCC(=O)NN
not listed: [2] | [5] | [6] | [11] | [15] | [16] | [18] | [19]
inactive: all other assays above

CCCC=O
not listed: [2] | [4] | [12] | [14] | [15] | [18] | [19]
inactive: all other assays above

Oc1c(Cl)cc(Cl)cc1Sc1cc(Cl)cc(Cl)c1O
active: [1] 3.4 µM | [3] 1.45 µM
not listed: [4] | [10] | [14] | [15] | [16] | [18] | [19]
inactive: all other assays above

O=C1c2ccc(O)c(O)c2C(=O)c2c(O)ccc(O)c21
active: [2] 4.53 µM
inactive: [1] | [11] | [12] | [18] | [13] | [17] | [16] | [7] | [8] | [9]

CC(=O)Nc1ccc(S(N)(=O)=O)cc1
not listed: [4] | [6] | [11] | [15] | [16] | [19]
inactive: all other assays above

O=C(O)c1cccc(C(=O)O)n1
not listed: [1] | [4] | [13] | [15] | [17] | [18]
inactive: all other assays above

CCc1cccc(CC)c1N(COC)C(=O)CS(=O)(=O)O
active: [1] 5.6 µM
inactive: [3] | [15] | [11] | [5] | [12] | [17] | [14] | [7] | [8] | [9]

CCC1CO1 (configuration not stated)
inactive: [1] | [3] | [4] | [5] | [12] | [17] | [6] | [7] | [8] | [9]

Nc1ccn([C@@H]2O[C@H](CO)[C@@H](O)C2O)c(=O)n1 (some centres not stated)
not listed: [2] | [3] | [6] | [11] | [14] | [15] | [18] | [19]
inactive: all other assays above

CCCCCCCCCC=CCC1CC(=O)OC1=O (configuration not stated)
inactive: [1] | [6] | [7] | [8] | [9]

NS(=O)(=O)O
not listed: [2] | [6] | [10] | [11] | [12] | [18] | [19]
inactive: all other assays above

CN(C)c1ccc(C(=C2C=CC(=[N+](C)C)C=C2)c2ccccc2)cc1
inactive: [3] | [4] | [11] | [5] | [12] | [13] | [17] | [6] | [14] | [7] | [8] | [9]
active: [1] 1.82 µM and 1.3 µM | [3] 1.94 µM | [16] 543 nM and 1.4 µM | [9] 5.55 µM

OCCN1CN(CCO)CN(CCO)C1
active: [3] 164 µM | [9] 144 µM
not listed: [2] | [6] | [10] | [11] | [16] | [19]
inactive: all other assays above
